# From PubChem BioAssay (NCATS)
# Records with an inconclusive call do not appear. A number with no mark means an inactive call. The source made the active and inactive calls. The call rests on the fitted dose curve; in most records, active means well fitted inhibition curve with a large enough effect; inconclusive means small, poorly fitted or top-dose-only effect; inactive means flat fitted curve, though single readings scatter.
# Target: Luciferin 4-monooxygenase (Photinus pyralis) (UniProt P08659)
# Sequence (P08659 whole entry, looked up): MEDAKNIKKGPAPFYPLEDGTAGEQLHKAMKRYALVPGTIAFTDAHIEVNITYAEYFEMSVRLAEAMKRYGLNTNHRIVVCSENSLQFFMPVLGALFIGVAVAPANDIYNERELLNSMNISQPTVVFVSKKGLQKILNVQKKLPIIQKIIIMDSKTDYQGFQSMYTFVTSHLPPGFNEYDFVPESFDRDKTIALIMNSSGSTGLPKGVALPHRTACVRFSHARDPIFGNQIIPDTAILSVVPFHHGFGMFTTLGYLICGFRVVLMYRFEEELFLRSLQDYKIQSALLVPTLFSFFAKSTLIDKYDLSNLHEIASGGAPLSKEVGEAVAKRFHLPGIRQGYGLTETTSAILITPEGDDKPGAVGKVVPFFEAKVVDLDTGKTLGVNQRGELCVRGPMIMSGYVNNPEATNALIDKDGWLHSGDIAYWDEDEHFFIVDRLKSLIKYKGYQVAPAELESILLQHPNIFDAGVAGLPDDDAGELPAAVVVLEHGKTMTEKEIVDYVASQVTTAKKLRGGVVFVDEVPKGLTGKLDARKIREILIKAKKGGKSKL
# Assay: Biochemical firefly luciferase enzyme assay for NPC (AID 624030); further: nearly all actives have a fitted effect of over 70% in size;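 on activity change, negative = inhibition: 0% = DMSO and -100% = full luciferase inhibition by PTC124 control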
# Details: purified P. pyralis luciferase, luminescence, 5 min; series mostly up to 58.6 µM; activity change, negative = inhibition: at the top concentration
# Source text: Charcot-Marie-Tooth-Association [CMTA] National Center for Advancing Translational Sciences [NCATS] Charcot-Marie-Tooth (CMT) disease was first characterized by Jean-Martin Charcot and Pierre Marie in France and, independently, by Howard Henry Tooth in England in 1886. CMT is one of the most common inherited neurological diseases, affecting approximately 1 in 2,500 Americans. […] The most prevalent type of CMT is known as CMT1A and caused by a duplication of the PMP22 gene which leads to over-expression of this protein. PMP22 is a glycosylated intrinsic membrane protein accounting for 2-5% of the myelin protein content, and its over-expression results in demyelination and subsequently axonal loss. A pair of cellular transcription-based assays was developed in the S16 rat Schwann cell lines (Hai, M., et al., 2002) stably transfected with orthogonal reporters - firefly luciferase (Fluc) and beta-lactamase (beta-Lac) - whose expression is driven by an intronic regulatory element of the PMP22 gene (Jones, E.A., et al., 2011) to recapitulate endogenous expression of PMP22. A comprehensive library of approved drugs, the NCGC Pharmaceutical Collection (Huang, R., et al., 2011), was screened in the cross-validating platform of the orthogonal reporter assays to identify drug modulators inhibitory towards PMP22 expression. A set of counter-screens was devised to address non-specific activity of the library. An ATP-dependent CellTiter-Glo assay (developed by Promega Corp) was utilized to control cell viability. In addition, biochemical Fluc enzyme assay was performed to assess direct inhibition of the Fluc enzymatic activity. References Hai, M., Muja, N., DeVries, G.H., Quarles, R.H. and Patel, P.I. Comparative analysis of Schwann cell lines as model systems for myelin gene transcription studies. J Neurosci Res, 2002. 69(4): pp 497-508 Huang, R., Southall, N., Wang, Y., Yasgar A., Shinn P., Jadhav, A. , Nguyen, D.-T. and Austin, C.P., The NCGC pharmaceutical collection: a comprehensive resource of clinically approved drugs enabling repurposing and chemical genomics. Sci Transl Med, 2011. 3(80): p. 80ps16.
# Compounds were transferred to the plates in 23nl, and one microliter/well luciferase enzyme-buffer solution (10 nM P. pyralis luciferase and 50 mM Tris Acetate final concentrations) was dispensed yielding a final reaction volume of […]. Luciferase luminescence was measured by a ViewLux plate reader within 5 minutes of enzyme-buffer addition. The % activity was determined by normalizing to the average readings of PTC124 (a positive control) relative to DMSO (0% Activity). The concentration-effect curves were then classified based on curve quality (r2), response magnitude and degree of measured activity.
# Potency means the concentration at half of the fitted maximal effect.
SMILES,"activity change, negative = inhibition [%]",Potency
COC(=O)C1[C@@H](OC)C(OC(=O)COc2ccc(OC)cc2)C[C@@H]2CN3CCc4c([nH]c5cc(OC)ccc45)[C@H]3C[C@H]12 (stereo not given in full),0.183,–
NC(=O)OC[C@@H]1[C@H](NC(=O)/C(=N/OCC(=O)O)c2csc(N)n2)C(=O)N1S(=O)(=O)O,0.628,–
CO/N=C(/C(=O)N[C@@H]1C(=O)N2C(C(=O)O)=C(CSc3nnnn3C)CS[C@H]12)c1csc(N)n1,-5.88,–
C=CCn1c(=O)n(C2OC(CO)C(O)C2O)c2nc(N)[nH]c(=O)c21 (stereo not given),1.52,–
CC(C)(C)C(=O)OCC(=O)C1CCC2C3CCC4=CC(=O)CCC4(C)C3CCC12C (stereo not given),0.151,–
CC(O)C1CCC2C3CCC4CC(O)CCC4(C)C3CCC12C (stereo not given),-2.91,–
NC(CSSCC(N)C(=O)O)C(=O)O (stereo not given),0.866,–
CO/N=C(/C(=O)N[C@@H]1C(=O)N2C(C(=O)O)=C(CSc3nc(C)c(CC(=O)O)s3)CS[C@H]12)c1csc(N)n1,-8.3,–
O=C(O)c1ccccc1-c1c2ccc(=O)cc-2oc2cc(O)ccc12,-0.453,–
CC(=O)OC1C([N+]2(C)CCCCC2)C[C@H]2C3CC[C@H]4C[C@H](OC(C)=O)C([N+]5(C)CCCCC5)CC4(C)C3CCC12C (stereo not given in full),10.6,–
CC1OC(OC2CCC3(C)C(CCC4C3CC(O)C3(C)C(C5=CC(=O)OC5)CCC43O)C2)CC(O)C1OC1CC(O)C(OC2CC(O)C(OC3OC(CO)C(O)C(O)C3O)C(C)O2)C(C)O1 (stereo not given),8.97,–
C=C[C@@]1(C)C[C@H](OC(=O)CSC(C)(C)CNC(=O)[C@@H](N)C(C)C)[C@@]2(C)C(C)CC[C@@]3(CCC(=O)[C@@H]32)[C@H](C)[C@H]1O (stereo not given in full),5.35,–
C=C(NCc1ccccc1)c1ccccc1O,-0.737,–
O=C1CC[C@H](C(=O)N[C@@H]2C[C@H]2c2ccccc2)N1,0.562,–
CC(=O)OCC(=O)[C@@]1(O)CCC2C3CCC4=CC(=O)C=CC4(C)C3C(O)C[C@]21C (stereo not given in full),0.977,–
C=C1CC[C@H](O)C/C1=C/C=C1\CCC[C@]2(C)[C@@H]([C@H](C)CC[C@@H](O)C(C)(C)O)CC[C@@H]12,-10.6,–
CCC1OC(=O)C[C@@H](O)[C@H](C)[C@@H](OC2OC(C)CC(N(C)C)C2O)[C@@H](CC=O)C[C@@H](C)C(=O)/C=C/[C@]2(C)OC2C1C (stereo not given in full),2.51,–
C=C(CC[C@@H](C)[C@H]1CCC2[C@]1(C)CC[C@]13C[C@@]14CCC(OC(=O)/C=C/c1ccc(O)c(OC)c1)C(C)(C)[C@@H]4CC[C@@]23C)C(C)C (stereo not given in full),-8.56,–
C#C[C@]1(O)CC[C@H]2[C@H]3[C@H](CC[C@@]21C)C1=C(CC(=O)CC1)C[C@@H]3C,-4.71,–
CCC(C)C(N)C(=O)O (stereo not given),-1.64,–

SMILES,"activity change, negative = inhibition [%]",Potency
CN(C)CC[C@@](O)(c1ccccc1)c1ccccc1Cl,7.05,–
CC(=O)N1CC(O)CC1C(=O)O (stereo not given),1.93,–
O=C(OC[C@@H]1O[C@@](O)(COC(=O)c2cccnc2)[C@H](OC(=O)c2cccnc2)[C@H]1OC(=O)c1cccnc1)c1cccnc1,-2.7,–
CC1(C)CC1C(=O)N/C(=C/CCCCSCC(N)C(=O)O)C(=O)O (stereo not given),2.26,–
CCC1OC(=O)C[C@H](O)C(C)[C@@H](O[C@@H]2OC(C)C(O)C(N(C)C)C2O)C(CCN2CC(C)CC(C)C2)CC(C)C(=O)/C=C/C(C)=C\[C@@H]1COC1OC(C)C(O)C(OC)C1OC (stereo not given in full),-4.48,–
CC(CCC(=O)O)C1CCC2C3C(=O)C[C@@H]4CC(=O)CC[C@@]4(C)C3CC(=O)[C@]12C (stereo not given in full),0.0858,–
CC[C@H](C)[C@H]1O[C@]2(CC[C@@H]1C)C[C@@H]1C[C@@H](C/C=C(\C)[C@H](O[C@@H]3C[C@H](OC)[C@H](O[C@@H]4C[C@H](OC)[C@@H](O)[C@H](C)O4)[C@H](C)O3)[C@@H](C)/C=C/C=C3\CO[C@@H]4[C@H](O)C(C)=C[C@@H](C(=O)O1)[C@]34O)O2,4.75,–
OCC1O[C@@H](O[C@@H]2C(CO)OC(O)C(O)C2O)C(O)C(O)C1O (stereo not given in full),7.21,–
CC(=O)OCC(=O)[C@@]1(O)CCC2C3C[C@H](C)C4=CC(=O)C=CC4(C)C3C(O)CC21C (stereo not given in full),0.317,–
CC(O)C(N)C(=O)O (stereo not given),7.01,–
CCOC(=O)C(CCc1ccccc1)NC(C)C(=O)N1Cc2cc(OC)c(OC)cc2CC1C(=O)O (stereo not given),-0.513,–
CCCCCCCCCCCCCCCC(=O)OCC(COP(=O)(O)OCC[N+](C)(C)C)OC(=O)CCCCCCCCCCCCCCC (stereo not given),0.611,–
COc1cc([C@H]2c3cc4c(cc3[C@@H](O[C@H]3O[C@H]5CO[C@@H](C)O[C@H]5[C@@H](O)[C@@H]3O)[C@@H]3COC(=O)[C@H]23)OCO4)cc(OC)c1O,2.28,–
CCC(=O)O[C@]1(C(=O)CCl)[C@@H](C)CC2C3C[C@H](F)C4=CC(=O)C=CC4(C)[C@@]3(F)C(O)CC21C (stereo not given in full),-4.04,–
CC1(C)C2CC[C@]1(C)[C@@H](O)C2,0.818,–
CNc1cc(OC)c(C(=O)N[C@@H]2CCN(Cc3ccccc3)[C@H]2C)cc1Cl,-6.74,–
O=C(O)CC(O)CC(O)/C=C/c1c(C2CC2)nc2ccccc2c1-c1ccc(F)cc1 (stereo not given),-7,–
O=C(O)Cc1sc(-c2ccc(Cl)cc2)nc1-c1ccccc1,–,25.6 µM (active)
C[C@H]1[C@@H](OC(=O)CCC(=O)O)OC2OC3(C)CC[C@H]4[C@H](C)CC[C@@H]1[C@@]24OO3 (stereo not given in full),-4.62,–
C=C1C(n2cnc3c(=O)[nH]c(N)nc32)C[C@H](O)[C@H]1CO (stereo not given in full),0.0663,–
